Values joined by “and” are separate entries in the source; they are usually repeats but may differ in a detail not shown here. Identical values can stand only once. A structure can be active in one record and inactive in another. Active and inactive are the calls of the source. How the source made its calls: active means hit-call score of the fitted dose curve at least 0.9, where 1 is the maximum; inactive means score below 0.9.
Assays:
Details in all cases: mRNA level, 48 h; actives raise or lower the signal
[1] = read-out: Paternally Expressed 10 (PEG10), PEG10 (gene 23089); test: LTEA_HepaRG_PEG10: Life Technologies and Expression Analysis (LTEA) Assay for Paternally Expressed 10 (PEG10) using HepaRG (AID 2283520)
Procedure, shortened: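 HepaRG, 48 h post-plating → serum-free induction medium → 48 h chemical exposure (duplicate, 8-pt, max 100 uM, half-log, 0.5% DMSO) → lysis in RLT → TaqMan qRT-PCR for PEG10, ACTB/GAPDH/POLR2A normalisation.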

[2] = read-out: Nuclear factor NF-kappa-B p105 subunit (Homo sapiens) (UniProt P19838); test: LTEA_HepaRG_NFKB1: Life Technologies and Expression Analysis (LTEA) Assay for Nuclear Factor Kappa B Subunit 1 (NFKB1) using HepaRG (AID 2283521);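 further: differentiated human HepaRG liver cells in serum-free induction medium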
Procedure, shortened: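 NFKB1 transcript was measured by TaqMan qRT-PCR on Fluidigm arrays, normalised to three housekeeping genes and fitted in both directions against 0.5% DMSO. HepaRG cells were dosed in duplicate for 48 h in serum-free induction medium, eight half-log steps from 100 uM.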

[3] = read-out: Protein phosphatase 2A (PPP2R4), PTPA (gene 5524); test: LTEA_HepaRG_PPP2R4: Life Technologies and Expression Analysis (LTEA) Assay for Protein phosphatase 2A (PPP2R4) using HepaRG (AID 2283522)
Procedure, shortened: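 Readout is PPP2R4 transcript level by microfluidic qRT-PCR after 48 h chemical treatment of human HepaRG liver cells. Concentrations spanned 100 uM downward in half-log steps; gain or loss of signal was fitted relative to DMSO.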

[4] = read-out: Hypoxia-inducible factor 1-alpha (Homo sapiens) (UniProt Q16665); test: LTEA_HepaRG_HIF1A: Life Technologies and Expression Analysis (LTEA) Assay for Hypoxia-inducible factor 1 (HIF1A) Trancription factor using HepaRG (AID 2283503)
Procedure, shortened: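 Differentiated HepaRG cells in serum-free induction medium exposed 48 h, in duplicate, to 8-point half-log series from 100 uM in 0.5% DMSO. HIF1A mRNA measured by TaqMan qRT-PCR, normalized to ACTB/GAPDH/POLR2A, fitted bidirectionally versus DMSO.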

[5] = read-out: 3-Hydroxy-3-Methylglutaryl-CoA Synthase 2 (HMGCS2), HMGCS2 (gene 3158); test: LTEA_HepaRG_HMGCS2: Life Technologies and Expression Analysis (LTEA) Assay for 3-Hydroxy-3-Methylglutaryl-CoA Synthase 2 (HMGCS2) using HepaRG (AID 2283504)
Procedure, shortened: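 This steatosis marker was read as HMGCS2 mRNA change in HepaRG cells treated 48 h with up to 100 uM chemical. Normalisation used housekeeping genes; activity in either direction was fitted relative to 0.5% DMSO vehicle.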

[6] = read-out: HGF (gene 3082); test: LTEA_HepaRG_HGF: Life Technologies and Expression Analysis (LTEA) Assay for Hepatocyte Growth Facto (HGF) using HepaRG (AID 2283505)
Procedure, shortened: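 Using HepaRG monolayers kept in 0.5% DMSO, chemicals were tested in duplicate over eight half-log concentrations from 100 uM for 48 h. Endpoint: HGF mRNA change relative to DMSO, normalized to ACTB/GAPDH/POLR2A.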

[7] = read-out: Insulin Like Growth Factor 1 (IGF1), IGF1 (gene 3479); test: LTEA_HepaRG_IGF1: Life Technologies and Expression Analysis (LTEA) Assay for Insulin Like Growth Factor 1 (IGF1) using HepaRG (AID 2283506)
Procedure, shortened: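 HepaRG, plated 48 h, then switched to serum-free induction media; test chemical 8-pt half-log from 100 uM (0.5% DMSO), duplicate, 48 h. Lysis in RLT, TaqMan qRT-PCR, norm. ACTB/GAPDH/POLR2A. Bidirectional fit vs DMSO.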

[8] = read-out: Intercellular Adhesion Molecule 1 (ICAM1), ICAM1 (gene 3383); test: LTEA_HepaRG_ICAM1: Life Technologies and Expression Analysis (LTEA) Assay for Intercellular Adhesion Molecule 1 (ICAM1) using HepaRG (AID 2283507)
Procedure, shortened: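 Using the human liver line HepaRG, compounds are tested in duplicate over 48 h at concentrations up to 100 uM. Expression is determined by TaqMan qRT-PCR, normalized to endogenous controls, and analysed relative to 0.5% DMSO vehicle.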

[9] = read-out: Insulin-like growth factor-binding protein 1 (IGFBP1), IGFBP1 (gene 3484); test: LTEA_HepaRG_IGFBP1: Life Technologies and Expression Analysis (LTEA) Assay for Insulin-like growth factor-binding protein 1 (IGFBP1) using HepaRG (AID 2283508)
Procedure, shortened: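 HepaRG, 48 h, 8 conc. (max 100 uM, half-log), duplicates, 0.5% DMSO. Readout: TaqMan qRT-PCR, ACTB/GAPDH/POLR2A normalisation. Fit: bidirectional vs DMSO.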

[10] = read-out: Interleukin 6 (IL6), IL6 (gene 3569); test: LTEA_HepaRG_IL6: Life Technologies and Expression Analysis (LTEA) Assay for Interleukin 6 (IL6) using HepaRG (AID 2283509)
Procedure, shortened: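 HepaRG, ~100,000 cells/well, 48 h pre-culture; serum-free induction medium; cmpd 8-pt half-log from 100 uM, 0.5% DMSO, duplicate, 48 h. Lysis in RLT, TaqMan qRT-PCR; gain or loss vs DMSO.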

[11] = read-out: Potassium channel subfamily K member 1 (KCNK1), KCNK1 (gene 3775); test: LTEA_HepaRG_KCNK1: Life Technologies and Expression Analysis (LTEA) Assay for Potassium channel subfamily K member 1 (KCNK1) using HepaRG (AID 2283511)
Procedure, shortened: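 Gain or loss of KCNK1 mRNA is the read-out, quantified by qRT-PCR against three housekeeping genes after 48 h chemical treatment of human HepaRG liver cells. Concentrations ran from 100 uM downward in half-log steps, vehicle 0.5% DMSO.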

[12] = read-out: Keratin 19 (KRT19), KRT19 (gene 3880); test: LTEA_HepaRG_KRT19: Life Technologies and Expression Analysis (LTEA) Assay for Keratin 19 (KRT19) using HepaRG (AID 2283512)
Procedure, shortened: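 Readout is qRT-PCR of KRT19 mRNA, normalized to ACTB, GAPDH and POLR2A, from HepaRG cells treated 48 h with eight-point half-log dilutions topping at 100 uM. Activity in either direction is scored relative to 0.5% DMSO vehicle.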

[13] = read-out: JUN Transcription Factor, JUN (gene 3725); test: LTEA_HepaRG_JUN: Life Technologies and Expression Analysis (LTEA) Assay for JUN Transcription Factor using HepaRG (AID 2283513)
Procedure, shortened: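 Cells plated 48 h, medium switched to serum-free induction medium, then dosed 48 h (100 uM top, half-log dilutions, 0.5% DMSO). RNA isolated; JUN measured by qRT-PCR against three housekeeping genes; gain or loss fitted relative to DMSO.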

[14] = read-out: Lipase C (LIPC), LIPC (gene 3990); test: LTEA_HepaRG_LIPC: Life Technologies and Expression Analysis (LTEA) Assay for Lipase C (LIPC) using HepaRG (AID 2283514)
Procedure, shortened: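 Read-out is LIPC transcript level by TaqMan qRT-PCR, normalized to three housekeeping genes, after 48 h chemical treatment of human HepaRG liver cells. Curves span eight concentrations topping at 100 uM; activity in either direction scored relative to 0.5% DMSO.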

[15] = read-out: Lipoprotein lipase (LPL), LPL (gene 4023); test: LTEA_HepaRG_LPL: Life Technologies and Expression Analysis (LTEA) Assay for Lipoprotein lipase (LPL) using HepaRG (AID 2283515)
Procedure, shortened: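 Read-out is LPL transcript level by qRT-PCR, normalized to three housekeeping genes and fitted bidirectionally against the DMSO control. Human HepaRG cells received chemicals for 48 h at up to 100 uM.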

[16] = read-out: MicroRNA 122 (MIR122), gene 406906; test: LTEA_HepaRG_MIR122: Life Technologies and Expression Analysis (LTEA) Assay for MicroRNA 122 (MIR122) using HepaRG (AID 2283516); further: the transcript read is the microRNA miR-122
Procedure, shortened: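 HepaRG plated 48 h, switched to serum-free induction medium, then treated in duplicate for 48 h (100 uM top, half-log steps, 0.5% DMSO vehicle). RNA isolated, qRT-PCR performed, concentration-response fitted both directions relative to DMSO.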

[17] = read-out: matrix metalloproteinase-10 (MMP10), MMP10 (gene 4319); test: LTEA_HepaRG_MMP10: Life Technologies and Expression Analysis (LTEA) Assay for matrix metalloproteinase-10 (MMP10) using HepaRG (AID 2283517)
Procedure, shortened: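 Gain or loss of MMP10 mRNA is fitted relative to the 0.5% DMSO vehicle. The human hepatic line HepaRG receives a 48-hour serum-free exposure, in duplicate, with a maximum concentration of 100 uM.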

[18] = read-out: MYC, MYC (gene 4609); test: LTEA_HepaRG_MYC: Life Technologies and Expression Analysis (LTEA) Assay for MYC using HepaRG (AID 2283518)
Procedure, shortened: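 Expression changes were scored by TaqMan qRT-PCR with ACTB, GAPDH and POLR2A normalization. Cultures in serum-free induction medium received duplicate 8-point concentration series, highest 100 uM, for 48 h; DMSO (0.5%) served as baseline.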

[19] = read-out: matrix metalloproteinase-3 (MMP3), MMP3 (gene 4314); test: LTEA_HepaRG_MMP3: Life Technologies and Expression Analysis (LTEA) Assay for matrix metalloproteinase-3 (MMP3) using HepaRG (AID 2283519)
Procedure, shortened: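 HepaRG, human; 48 h dosing, 8 conc. (max 100 uM, half-log), duplicate, 0.5% DMSO. Readout: MMP3 transcript by Fluidigm TaqMan qRT-PCR, ACTB/GAPDH/POLR2A-normalised. Gain or loss fitted vs DMSO.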

[20] = read-out: Interleukin 6 Receptor (IL6R), IL6R (gene 3570); test: LTEA_HepaRG_IL6R: Life Technologies and Expression Analysis (LTEA) Assay for Interleukin 6 Receptor (IL6R) using HepaRG (AID 2283510)
Procedure, shortened: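 Readout is IL6R transcript level by TaqMan qRT-PCR, normalized to three housekeeping genes and fitted bidirectionally against 0.5% DMSO controls. Human HepaRG cells received chemicals for 48 h in serum-free induction medium, highest concentration 100 uM.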

Sequence of Hypoxia-inducible factor 1-alpha (Homo sapiens) (Q16665 whole entry, looked up): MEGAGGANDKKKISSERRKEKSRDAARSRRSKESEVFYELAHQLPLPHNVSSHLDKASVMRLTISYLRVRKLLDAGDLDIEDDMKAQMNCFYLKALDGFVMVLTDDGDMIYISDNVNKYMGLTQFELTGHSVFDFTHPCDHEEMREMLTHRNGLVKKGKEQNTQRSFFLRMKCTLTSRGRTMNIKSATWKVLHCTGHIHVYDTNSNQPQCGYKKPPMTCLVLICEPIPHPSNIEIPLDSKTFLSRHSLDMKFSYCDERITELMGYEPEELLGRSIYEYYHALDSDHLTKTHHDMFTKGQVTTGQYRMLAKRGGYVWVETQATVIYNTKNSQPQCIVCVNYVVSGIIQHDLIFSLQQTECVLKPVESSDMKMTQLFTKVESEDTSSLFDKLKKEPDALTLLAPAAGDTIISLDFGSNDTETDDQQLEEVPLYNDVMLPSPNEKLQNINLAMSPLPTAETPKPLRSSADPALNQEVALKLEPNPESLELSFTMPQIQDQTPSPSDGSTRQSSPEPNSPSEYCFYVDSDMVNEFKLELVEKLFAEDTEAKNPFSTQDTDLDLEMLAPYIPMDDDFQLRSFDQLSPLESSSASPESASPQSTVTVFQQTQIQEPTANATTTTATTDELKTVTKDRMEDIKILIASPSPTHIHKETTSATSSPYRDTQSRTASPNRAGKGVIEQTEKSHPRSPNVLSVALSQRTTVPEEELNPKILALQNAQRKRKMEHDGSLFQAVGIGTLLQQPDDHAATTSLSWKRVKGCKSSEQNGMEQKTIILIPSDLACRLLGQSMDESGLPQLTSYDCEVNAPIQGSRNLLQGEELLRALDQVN
Sequence of Nuclear factor NF-kappa-B p105 subunit (Homo sapiens) (P19838 whole entry, looked up): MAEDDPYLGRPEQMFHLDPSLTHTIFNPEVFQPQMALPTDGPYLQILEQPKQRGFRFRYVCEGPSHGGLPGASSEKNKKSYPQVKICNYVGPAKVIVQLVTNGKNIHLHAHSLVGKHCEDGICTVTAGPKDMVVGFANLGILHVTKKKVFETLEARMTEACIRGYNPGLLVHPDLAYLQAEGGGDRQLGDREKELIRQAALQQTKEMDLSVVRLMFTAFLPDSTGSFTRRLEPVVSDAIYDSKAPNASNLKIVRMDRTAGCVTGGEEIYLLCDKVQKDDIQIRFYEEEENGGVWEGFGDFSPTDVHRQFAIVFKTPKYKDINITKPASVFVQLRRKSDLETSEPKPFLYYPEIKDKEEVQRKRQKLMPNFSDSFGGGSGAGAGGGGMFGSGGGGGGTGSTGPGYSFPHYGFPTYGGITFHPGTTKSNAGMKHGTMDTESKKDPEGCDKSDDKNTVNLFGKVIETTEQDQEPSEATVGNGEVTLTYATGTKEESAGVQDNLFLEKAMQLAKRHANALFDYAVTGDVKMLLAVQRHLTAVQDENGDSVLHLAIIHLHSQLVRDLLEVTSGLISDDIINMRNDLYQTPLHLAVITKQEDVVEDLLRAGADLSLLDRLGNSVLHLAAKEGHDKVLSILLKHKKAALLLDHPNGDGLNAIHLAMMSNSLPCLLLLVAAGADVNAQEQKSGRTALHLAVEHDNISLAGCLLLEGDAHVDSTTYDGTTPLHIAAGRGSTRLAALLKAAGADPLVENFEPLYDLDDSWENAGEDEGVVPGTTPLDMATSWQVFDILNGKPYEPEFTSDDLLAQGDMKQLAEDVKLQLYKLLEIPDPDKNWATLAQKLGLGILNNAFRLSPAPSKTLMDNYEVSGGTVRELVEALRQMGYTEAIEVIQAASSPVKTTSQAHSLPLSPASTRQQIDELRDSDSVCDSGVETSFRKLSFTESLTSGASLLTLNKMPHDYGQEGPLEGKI

Oc1cc(Cl)ccc1Oc1ccc(Cl)cc1Cl
outcome [1]: inactive | outcome [2]: inactive | outcome [3]: inactive

O=C(O)C(F)(F)C(F)(F)C(F)(F)C(F)(F)C(F)(F)C(F)(F)C(F)(F)F
outcome [4]: inactive | AC50 [5]: 15.2 µM (active) and 7.54 µM (active) | outcome [6]: inactive | outcome [7]: inactive | outcome [8]: inactive | outcome [9]: inactive | outcome [10]: inactive | outcome [11]: inactive | outcome [12]: inactive | outcome [13]: inactive | outcome [14]: inactive | outcome [15]: inactive | outcome [16]: inactive | outcome [17]: inactive | outcome [18]: inactive | outcome [19]: inactive | outcome [1]: inactive | outcome [2]: inactive | outcome [3]: inactive

Cc1[nH]c(=O)n(C(C)(C)C)c(=O)c1Cl
outcome [4]: inactive | outcome [5]: inactive | outcome [6]: inactive | outcome [7]: inactive | outcome [8]: inactive | AC50 [9]: 50 µM (active) | outcome [10]: inactive | outcome [11]: inactive | AC50 [12]: 50 µM (active) | outcome [13]: inactive | outcome [14]: inactive | outcome [15]: inactive | outcome [16]: inactive | outcome [17]: inactive | outcome [18]: inactive | outcome [19]: inactive | outcome [1]: inactive | outcome [2]: inactive | outcome [3]: inactive

COP(=O)(OC)OC=C(Cl)Cl
outcome [4]: inactive | outcome [5]: inactive | outcome [6]: inactive | outcome [7]: inactive | outcome [8]: inactive | outcome [9]: inactive | outcome [10]: inactive | outcome [20]: inactive | outcome [11]: inactive | outcome [12]: inactive | outcome [13]: inactive | outcome [14]: inactive | outcome [15]: inactive | outcome [16]: inactive | outcome [17]: inactive | outcome [18]: inactive | outcome [19]: inactive | outcome [1]: inactive | outcome [2]: inactive | outcome [3]: inactive

O=[N+]([O-])/N=C1\NCCN1Cc1ccc(Cl)nc1
outcome [4]: inactive | AC50 [5]: 33.9 µM (active) | outcome [6]: inactive | AC50 [7]: 23 µM (active) | outcome [8]: inactive | outcome [9]: inactive | outcome [10]: inactive | outcome [11]: inactive | outcome [12]: inactive | outcome [13]: inactive | AC50 [14]: 36.4 µM (active) | AC50 [15]: 33 µM (active) | AC50 [16]: 23.9 µM (active) | outcome [17]: inactive | outcome [18]: inactive | outcome [19]: inactive | AC50 [1]: 16.6 µM (active) | AC50 [3]: 24.3 µM (active)

CN1CSC(=S)N(C)C1
outcome [4]: inactive | outcome [5]: inactive | outcome [6]: inactive | outcome [7]: inactive | outcome [8]: inactive | outcome [9]: inactive | outcome [10]: inactive | outcome [11]: inactive | outcome [12]: inactive | outcome [13]: inactive | outcome [14]: inactive | outcome [15]: inactive | outcome [16]: inactive | outcome [17]: inactive | outcome [18]: inactive | outcome [19]: inactive | outcome [1]: inactive | outcome [2]: inactive | outcome [3]: inactive

O=C(NC(=O)c1c(F)cccc1F)Nc1ccc(OC(F)(F)C(F)OC(F)(F)F)c(Cl)c1 (configuration not stated)
outcome [4]: inactive | outcome [5]: inactive | outcome [6]: inactive | outcome [7]: inactive | outcome [8]: inactive | outcome [9]: inactive | outcome [10]: inactive | outcome [11]: inactive | outcome [12]: inactive | outcome [13]: inactive | outcome [14]: inactive | outcome [15]: inactive | outcome [16]: inactive | outcome [17]: inactive | outcome [18]: inactive | outcome [19]: inactive | outcome [1]: inactive | outcome [2]: inactive | outcome [3]: inactive

Source: PubChem BioAssay (EPA / NIEHS)
